A short description of test [1]: NCI Yeast Anticancer Drug Screen. Data for the rad50 strain (AID 155).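 Further: 0% = growth of vehicle-only cultures of the same strain.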 Conditions: S. cerevisiae rad50 strain growth inhibition, stronger effect = higher value. In outline: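 Genetically altered yeast (DNA repair pathway); compound treatment; growth inhibition vs vehicle ctrl.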
The nature of test [2]: NCI Yeast Anticancer Drug Screen. Data for the mec2-1 strain (AID 157). Conditions: S. cerevisiae mec2-1 strain, stronger effect = higher value. In outline: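 Cells of the genetically defined mec2-1 yeast strain are incubated with test compound. Inhibition of growth is calculated against vehicle-treated controls.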
A short description of test [3]: NCI Yeast Anticancer Drug Screen. Data for the sgs1 mgt1 strain (AID 161).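 Further: 0% = growth of cultures given vehicle only.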 Conditions: S. cerevisiae sgs1 mgt1 strain, stronger effect = higher value. An outline of the steps:
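Genetically altered yeast, compound exposure, growth inhibition relative to vehicle.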

Test [4] is described as follows: NCI Yeast Anticancer Drug Screen. Data for the cln2 rad14 strain (AID 165).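 Further: 0% = growth equal to vehicle treated cultures.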 Conditions: S. cerevisiae cln2 rad14 strain, stronger effect = higher value. An outline of the steps: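 The screen exposed genetically defined yeast (cln2 rad14) to test compounds and scored growth inhibition relative to vehicle-treated controls.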
Test [5] can be described thus: NCI Yeast Anticancer Drug Screen. Data for the bub3 strain (AID 167). Conditions: S. cerevisiae bub3 mutant strain, stronger effect = higher value. In outline: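 Yeast carrying a defined mutation is treated with each compound, and growth is compared with that of vehicle-exposed cells to give inhibition.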
The nature of test [6]: NCI Yeast Anticancer Drug Screen. Data for the mlh1 rad18 strain (AID 175). Conditions: S. cerevisiae mlh1 rad18 strain growth inhibition, stronger effect = higher value. In outline: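 Compound-treated yeast growth, normalised to vehicle controls. Strain bears defined DNA repair mutations.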
Where [7] appears, read: at 5.0 µM (retest, dose inferred, filed as 0.5).
[8] abbreviates: at 50.0 µM (retest, dose inferred, filed as 5.0).

About 79,000 compounds went through this panel and 15% of them were active in at least one assay; those are over-represented in the sample as a whole. A number with no mark means an inactive call. Calls of active or inactive are those of the source. No stated cut-off is given here; in the data, active means growth inhibition above about 70%; inactive means the rest.

In the case of `Cc1ccc2c(C3Cc4ccccc4N3C(=O)/C=C\C(=O)O)c(C)[nH]c2c1` (configuration not stated), the growth inhibition in test [1] (setting [7]) is 23%; in test [1] (setting [8]), 85% (active); in test [1] (at 50.0 µM), 87.5% (active); in test [2] (setting [7]), 24%; in test [2] (setting [8]), 91% (active); in test [2] (at 50.0 µM), 88.7% (active). The growth inhibition in test [3] (setting [7]) was 37%; in test [3] (setting [8]), 89% (active); in test [3] (at 50.0 µM), 92.7% (active); in test [4] (setting [7]), 27%; in test [4] (setting [8]), 82% (active); in test [4] (at 50.0 µM), 90.1% (active). Further, the growth inhibition in test [5] (setting [7]) was 35%; in test [5] (setting [8]), 90% (active); in test [5] (at 50.0 µM), 90.6% (active); in test [6] (setting [7]) it was 39%; in test [6] (setting [8]), 95% (active); in test [6] (at 50.0 µM), 89.1% (active).

With `Cc1cc(N=Nc2ccccc2C)c(N)cc1N`, the growth inhibition in test [1] (setting [7]) was -12%; in test [1] (setting [8]) it was 56%; in test [1] (at 50.0 µM) it was 99.2% (active); in test [2] (setting [7]), -11%; in test [2] (setting [8]) it was 97% (active); in test [2] (at 50.0 µM), 99.2% (active). In addition, the growth inhibition in test [3] (setting [7]) was 4%; in test [3] (setting [8]) it was 90% (active); in test [3] (at 50.0 µM) it was 99.5% (active); in test [4] (setting [7]), -27%; in test [4] (setting [8]), 40%; in test [4] (at 50.0 µM), 98.3% (active). The growth inhibition in test [5] (setting [7]) was -14%; in test [5] (setting [8]), 86% (active); in test [5] (at 50.0 µM) it was 99.3% (active); in test [6] (setting [7]) it was -13%; in test [6] (setting [8]) it was 90% (active); in test [6] (at 50.0 µM), 99.5% (active).

Regarding `c1ccc(CCCCc2ccncc2)cc1`, the growth inhibition in test [1] (setting [7]) was 1%; in test [1] (setting [8]), 28%; in test [1] (at 50.0 µM) it was 87.3% (active); in test [2] (setting [7]), 1%; in test [2] (setting [8]) it was 13%; in test [2] (at 50.0 µM), 46.2%. The growth inhibition in test [3] (setting [7]) was 0%; in test [3] (setting [8]), 47%; in test [3] (at 50.0 µM), 94% (active); in test [4] (setting [7]), 5%; in test [4] (setting [8]), 11%; in test [4] (at 50.0 µM), 63.6%. The growth inhibition in test [5] (setting [7]) is 24%; in test [5] (setting [8]), 81% (active); in test [5] (at 50.0 µM), 93.5% (active); in test [6] (setting [7]) it was -3%; in test [6] (setting [8]), 18%; in test [6] (at 50.0 µM) it was 88.5% (active).

Take `CC(C)C(Br)CC/C(CBr)=C(\Cl)CCl` (configuration not stated): the growth inhibition in test [1] (setting [7]) is 24%; in test [1] (setting [8]), 99% (active); in test [1] (at 50.0 µM) it was 87% (active); in test [2] (setting [7]), 21%; in test [2] (setting [8]), 99% (active); in test [2] (at 50.0 µM), 85.1% (active). In addition, the growth inhibition in test [3] (setting [7]) is 13%; in test [3] (setting [8]), 99% (active); in test [3] (at 50.0 µM), 92.5% (active); in test [4] (setting [7]), 17%; in test [4] (setting [8]), 98% (active); in test [4] (at 50.0 µM), 90.2% (active). In addition, the growth inhibition is 30% in test [5] (setting [7]); 99% (active) in test [5] (setting [8]); 92.2% (active) in test [5] (at 50.0 µM); 17% in test [6] (setting [7]); 99% (active) in test [6] (setting [8]); 56.4% in test [6] (at 50.0 µM).

For `CCCCCCCCCCN(CCCCCCCCCC)C1CC(OC2CC(O)(C(O)CO)Cc3c(O)c4c(c(O)c32)C(=O)c2c(OC)cccc2C4=O)OC(C)C1O` (configuration not stated), the growth inhibition is 15% in test [1] (setting [7]); 87% (active) in test [1] (setting [8]); 43.5% in test [1] (at 50.0 µM); 8% in test [2] (setting [7]); 94% (active) in test [2] (setting [8]); 93.5% (active) in test [2] (at 50.0 µM). Also, the growth inhibition in test [3] (setting [7]) was 10%; in test [3] (setting [8]) it was 93% (active); in test [3] (at 50.0 µM), 5.25%; in test [4] (setting [7]) it was 7%; in test [4] (setting [8]) it was 88% (active); in test [4] (at 50.0 µM), 81.8% (active). In addition, the growth inhibition in test [5] (setting [7]) is 14%; in test [5] (setting [8]) it was 90% (active); in test [5] (at 50.0 µM), 90.8% (active); in test [6] (setting [7]), 17%; in test [6] (setting [8]), 87% (active); in test [6] (at 50.0 µM), 90.5% (active).

On to `Brc1ccc2[nH]c3nc4ccc5ccccc5c4nc3c2c1`, for which the growth inhibition was 2% in test [1] (setting [7]); 1% in test [1] (setting [8]); -2.35% in test [1] (at 50.0 µM); 3% in test [2] (setting [7]); 1% in test [2] (setting [8]); 20.8% in test [2] (at 50.0 µM). The growth inhibition is 0% in test [3] (setting [7]); 0% in test [3] (setting [8]); 7.15% in test [3] (at 50.0 µM); 6% in test [4] (setting [7]); -1% in test [4] (setting [8]); 71% (active) in test [4] (at 50.0 µM). The growth inhibition in test [5] (setting [7]) was 6%; in test [5] (setting [8]) it was 0%; in test [5] (at 50.0 µM), 12.4%; in test [6] (setting [7]), 6%; in test [6] (setting [8]), 2%; in test [6] (at 50.0 µM), -3.25%.

For `CCCCCCC(O)CCOC(C)=O` (configuration not stated), the growth inhibition was -3% in test [1] (setting [7]); -3% in test [1] (setting [8]); -19.4% in test [1] (at 50.0 µM); 4% in test [2] (setting [7]); 0% in test [2] (setting [8]); -13.2% in test [2] (at 50.0 µM). The growth inhibition in test [3] (setting [7]) is 1%; in test [3] (setting [8]), -3%; in test [3] (at 50.0 µM) it was -2.15%; in test [4] (setting [7]), 2%; in test [4] (setting [8]), -11%; in test [4] (at 50.0 µM), -14.8%. In addition, the growth inhibition was 4% in test [5] (setting [7]); 1% in test [5] (setting [8]); 33.1% in test [5] (at 50.0 µM); -3% in test [6] (setting [7]); 4% in test [6] (setting [8]); -1.6% in test [6] (at 50.0 µM).

As to `O=C1c2ccccc2C(O)(c2ccccc2)N1c1ccc([N+](=O)[O-])cc1` (configuration not stated), the growth inhibition in test [1] (setting [7]) was 7%; in test [1] (setting [8]) it was 99% (active); in test [1] (at 50.0 µM), 99% (active); in test [2] (setting [7]) it was 10%; in test [2] (setting [8]), 100% (active); in test [2] (at 50.0 µM), 99.3% (active). Also, the growth inhibition in test [3] (setting [7]) is 0%; in test [3] (setting [8]), 99% (active); in test [3] (at 50.0 µM) it was 99.3% (active); in test [4] (setting [7]) it was -3%; in test [4] (setting [8]) it was 99% (active); in test [4] (at 50.0 µM), 98.9% (active). Further, the growth inhibition in test [5] (setting [7]) was -2%; in test [5] (setting [8]), 99% (active); in test [5] (at 50.0 µM) it was 99% (active); in test [6] (setting [7]) it was 5%; in test [6] (setting [8]), 99% (active); in test [6] (at 50.0 µM) it was 99.3% (active).

`CC(=O)Nc1ccc(-c2nnc(SCC(=O)Nc3ccc([N+](=O)[O-])cc3)o2)cc1`: the growth inhibition is -1% in test [1] (setting [7]); 45% in test [1] (setting [8]); 33.4% in test [1] (at 50.0 µM); -8% in test [2] (setting [7]); 65% in test [2] (setting [8]); 39.3% in test [2] (at 50.0 µM). The growth inhibition was 0% in test [3] (setting [7]); 62% in test [3] (setting [8]); 46% in test [3] (at 50.0 µM); 4% in test [4] (setting [7]); 56% in test [4] (setting [8]); -37.9% in test [4] (at 50.0 µM). For the same molecule, the growth inhibition in test [5] (setting [7]) was 11%; in test [5] (setting [8]), 92% (active); in test [5] (at 50.0 µM), 82% (active); in test [6] (setting [7]), 5%; in test [6] (setting [8]) it was 74% (active); in test [6] (at 50.0 µM), 28.4%.

These data come from PubChem BioAssay (NCI).
